For seven compounds, residual activity results are on record in ChEMBL document CHEMBL2218924, “A broad activity screen in support of a chemogenomic map for kinase signalling research and drug discovery” (Biochem J, 2013).

Experiment [1] addresses Insulin receptor (Homo sapiens) (UniProt P06213). Particulars: at 10 µM.
The target is the same in experiment [2]. Particulars: at 1 µM.
For experiment [3] the target is unchanged. Particulars: at 10 µM. The source holds these as a separate data set.
Experiment [4] concerns the target Interleukin-1 receptor-associated kinase 1 (Homo sapiens) (UniProt P51617). To be noted: at 1 µM.
Experiment [5] has the same target. To be noted: at 10 µM.
The target in experiment [6] is T1, Interleukin-1 receptor-associated kinase 4 (Homo sapiens) (UniProt Q9NWZ3).
T1 sequence (whole entry): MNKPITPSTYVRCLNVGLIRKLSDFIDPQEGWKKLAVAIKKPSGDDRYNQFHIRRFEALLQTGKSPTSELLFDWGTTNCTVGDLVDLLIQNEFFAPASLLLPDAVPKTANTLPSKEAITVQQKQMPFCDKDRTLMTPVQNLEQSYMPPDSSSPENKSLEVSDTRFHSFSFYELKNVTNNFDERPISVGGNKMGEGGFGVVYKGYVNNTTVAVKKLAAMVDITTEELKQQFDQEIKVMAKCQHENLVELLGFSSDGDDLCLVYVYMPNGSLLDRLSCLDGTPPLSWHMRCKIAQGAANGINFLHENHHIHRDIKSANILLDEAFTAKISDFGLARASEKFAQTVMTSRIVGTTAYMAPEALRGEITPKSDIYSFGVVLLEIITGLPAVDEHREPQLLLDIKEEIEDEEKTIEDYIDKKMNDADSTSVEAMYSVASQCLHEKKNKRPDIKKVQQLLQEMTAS
To be noted: at 1 µM.

Experiment [7] addresses T1, Interleukin-1 receptor-associated kinase 4 (Homo sapiens). To be noted: at 10 µM.
The target in experiment [8] is Insulin receptor-related protein (Homo sapiens) (UniProt P14616). To be noted: at 1 µM.
The target is the same in experiment [9]. To be noted: at 10 µM.
In experiment [10] the target is T2, Tyrosine-protein kinase ITK/TSK (Homo sapiens) (UniProt Q08881).
T2 sequence (whole entry): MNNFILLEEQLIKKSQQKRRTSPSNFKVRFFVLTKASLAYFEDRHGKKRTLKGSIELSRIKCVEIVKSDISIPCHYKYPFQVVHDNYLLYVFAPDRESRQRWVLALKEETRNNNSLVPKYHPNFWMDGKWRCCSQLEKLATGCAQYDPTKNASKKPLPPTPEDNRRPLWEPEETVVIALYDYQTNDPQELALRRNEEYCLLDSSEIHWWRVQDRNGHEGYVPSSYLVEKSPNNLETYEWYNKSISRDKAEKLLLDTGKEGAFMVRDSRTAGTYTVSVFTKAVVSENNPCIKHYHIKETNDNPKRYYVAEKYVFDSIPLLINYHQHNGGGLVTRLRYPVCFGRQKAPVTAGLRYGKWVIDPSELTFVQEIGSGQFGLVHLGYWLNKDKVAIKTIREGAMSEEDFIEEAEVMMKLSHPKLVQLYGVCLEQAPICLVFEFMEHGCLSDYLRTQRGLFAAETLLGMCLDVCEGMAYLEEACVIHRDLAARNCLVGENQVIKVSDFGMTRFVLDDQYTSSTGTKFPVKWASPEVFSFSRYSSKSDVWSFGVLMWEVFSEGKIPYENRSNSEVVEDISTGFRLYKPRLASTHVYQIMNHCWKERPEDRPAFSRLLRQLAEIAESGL
To be noted: at 1 µM.

Experiment [11] deals with T2, Tyrosine-protein kinase ITK/TSK (Homo sapiens). To be noted: at 10 µM.
Experiment [12] addresses Tyrosine-protein kinase JAK2 (Homo sapiens) (UniProt O60674). Particulars: at 1 µM.
Experiment [13] has the same target. To be noted: at 10 µM.
Experiment [14] deals with T3, Tyrosine-protein kinase JAK3 (Homo sapiens) (UniProt P52333).
T3 sequence (whole entry): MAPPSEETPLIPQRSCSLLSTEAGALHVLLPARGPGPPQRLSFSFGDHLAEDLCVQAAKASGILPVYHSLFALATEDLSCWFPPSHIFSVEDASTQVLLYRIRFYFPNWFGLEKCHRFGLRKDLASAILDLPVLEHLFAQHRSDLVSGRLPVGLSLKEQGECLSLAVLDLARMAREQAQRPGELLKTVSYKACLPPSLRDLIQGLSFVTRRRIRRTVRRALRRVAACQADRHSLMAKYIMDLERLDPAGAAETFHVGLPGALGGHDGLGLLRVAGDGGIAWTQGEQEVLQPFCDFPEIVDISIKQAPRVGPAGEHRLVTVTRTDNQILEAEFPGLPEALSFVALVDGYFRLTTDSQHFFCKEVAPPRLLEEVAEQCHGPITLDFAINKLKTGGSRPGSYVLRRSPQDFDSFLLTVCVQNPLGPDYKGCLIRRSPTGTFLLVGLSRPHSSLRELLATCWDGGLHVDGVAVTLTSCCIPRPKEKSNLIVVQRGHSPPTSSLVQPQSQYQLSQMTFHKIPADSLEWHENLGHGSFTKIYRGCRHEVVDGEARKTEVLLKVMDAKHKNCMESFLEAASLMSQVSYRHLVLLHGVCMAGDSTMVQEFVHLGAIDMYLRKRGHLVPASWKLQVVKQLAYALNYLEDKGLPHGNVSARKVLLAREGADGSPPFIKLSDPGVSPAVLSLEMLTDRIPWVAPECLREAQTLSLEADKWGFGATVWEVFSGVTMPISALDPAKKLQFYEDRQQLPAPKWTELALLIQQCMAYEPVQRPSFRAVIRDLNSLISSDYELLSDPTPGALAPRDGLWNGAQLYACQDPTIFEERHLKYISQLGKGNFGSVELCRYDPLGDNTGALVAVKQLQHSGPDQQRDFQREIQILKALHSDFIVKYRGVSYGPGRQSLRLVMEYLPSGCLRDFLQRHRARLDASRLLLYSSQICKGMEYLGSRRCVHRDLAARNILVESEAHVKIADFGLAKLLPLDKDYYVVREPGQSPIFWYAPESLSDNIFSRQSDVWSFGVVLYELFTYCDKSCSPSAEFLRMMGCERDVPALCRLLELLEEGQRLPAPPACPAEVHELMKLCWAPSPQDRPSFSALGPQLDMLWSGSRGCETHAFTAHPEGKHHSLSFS
To be noted: at 1 µM.

Experiment [15] addresses T3, Tyrosine-protein kinase JAK3 (Homo sapiens). To be noted: at 10 µM.
The target of experiment [16] is Mitogen-activated protein kinase 8 (Homo sapiens) (UniProt P45983). To be noted: at 1 µM.
Experiment [17] has the same target. Particulars: at 10 µM.
Experiment [18] has as its target Mitogen-activated protein kinase 9 (Homo sapiens) (UniProt P45984). To be noted: at 1 µM.
The target is the same in experiment [19]. To be noted: at 10 µM.
Experiment [20] addresses Mitogen-activated protein kinase 10 (Homo sapiens) (UniProt P53779). To be noted: at 1 µM.

Sequence of Insulin receptor (Homo sapiens) (P06213 28-758 limits assumed): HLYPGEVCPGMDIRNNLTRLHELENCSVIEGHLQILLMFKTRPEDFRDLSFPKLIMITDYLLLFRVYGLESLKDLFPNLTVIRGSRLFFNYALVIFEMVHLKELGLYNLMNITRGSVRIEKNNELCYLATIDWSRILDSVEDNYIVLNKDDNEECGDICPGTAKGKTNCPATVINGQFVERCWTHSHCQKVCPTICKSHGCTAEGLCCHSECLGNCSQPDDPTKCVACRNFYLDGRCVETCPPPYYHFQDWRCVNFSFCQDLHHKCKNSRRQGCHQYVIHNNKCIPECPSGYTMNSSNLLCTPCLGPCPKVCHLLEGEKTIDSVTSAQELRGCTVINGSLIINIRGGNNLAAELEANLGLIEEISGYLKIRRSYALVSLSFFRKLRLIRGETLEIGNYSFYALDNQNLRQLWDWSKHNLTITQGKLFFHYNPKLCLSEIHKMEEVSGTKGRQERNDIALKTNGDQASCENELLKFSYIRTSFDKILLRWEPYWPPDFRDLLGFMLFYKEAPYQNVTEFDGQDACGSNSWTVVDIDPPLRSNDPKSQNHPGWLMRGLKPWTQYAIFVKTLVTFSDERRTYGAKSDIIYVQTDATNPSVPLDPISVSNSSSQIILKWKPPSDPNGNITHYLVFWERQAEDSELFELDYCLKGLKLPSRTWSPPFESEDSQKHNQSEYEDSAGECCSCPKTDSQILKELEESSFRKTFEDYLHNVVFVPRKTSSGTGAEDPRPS
Sequence of Insulin receptor (Homo sapiens) (P06213 763-1382 limits assumed): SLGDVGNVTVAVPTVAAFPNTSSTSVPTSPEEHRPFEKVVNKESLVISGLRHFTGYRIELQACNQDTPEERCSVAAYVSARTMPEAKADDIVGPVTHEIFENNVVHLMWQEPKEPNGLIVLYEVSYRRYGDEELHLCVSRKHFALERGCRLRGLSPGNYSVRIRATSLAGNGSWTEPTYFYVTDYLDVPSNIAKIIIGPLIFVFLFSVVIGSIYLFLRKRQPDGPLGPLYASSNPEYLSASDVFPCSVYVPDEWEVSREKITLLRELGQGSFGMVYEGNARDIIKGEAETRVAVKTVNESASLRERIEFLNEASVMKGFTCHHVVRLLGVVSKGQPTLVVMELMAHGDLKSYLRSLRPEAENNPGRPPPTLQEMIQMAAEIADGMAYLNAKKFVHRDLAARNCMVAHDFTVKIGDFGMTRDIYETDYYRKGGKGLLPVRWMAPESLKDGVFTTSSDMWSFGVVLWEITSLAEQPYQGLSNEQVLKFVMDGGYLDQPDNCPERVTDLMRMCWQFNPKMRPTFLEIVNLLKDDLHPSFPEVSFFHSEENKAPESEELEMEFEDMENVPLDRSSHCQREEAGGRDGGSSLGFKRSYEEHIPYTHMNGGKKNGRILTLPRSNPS
Sequence of Mitogen-activated protein kinase 8 (Homo sapiens) (P45983 whole entry): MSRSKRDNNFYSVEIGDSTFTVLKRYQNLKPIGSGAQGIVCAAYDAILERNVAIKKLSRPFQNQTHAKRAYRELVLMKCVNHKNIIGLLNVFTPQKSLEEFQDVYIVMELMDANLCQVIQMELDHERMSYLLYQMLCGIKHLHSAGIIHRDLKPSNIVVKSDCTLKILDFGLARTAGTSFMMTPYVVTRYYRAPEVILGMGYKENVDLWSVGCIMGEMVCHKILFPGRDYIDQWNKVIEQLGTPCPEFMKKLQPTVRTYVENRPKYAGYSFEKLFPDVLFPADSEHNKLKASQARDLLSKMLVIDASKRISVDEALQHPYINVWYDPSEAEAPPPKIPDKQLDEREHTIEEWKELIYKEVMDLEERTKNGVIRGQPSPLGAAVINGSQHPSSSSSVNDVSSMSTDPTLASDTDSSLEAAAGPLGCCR
Sequence of Interleukin-1 receptor-associated kinase 1 (Homo sapiens) (P51617 whole entry, looked up): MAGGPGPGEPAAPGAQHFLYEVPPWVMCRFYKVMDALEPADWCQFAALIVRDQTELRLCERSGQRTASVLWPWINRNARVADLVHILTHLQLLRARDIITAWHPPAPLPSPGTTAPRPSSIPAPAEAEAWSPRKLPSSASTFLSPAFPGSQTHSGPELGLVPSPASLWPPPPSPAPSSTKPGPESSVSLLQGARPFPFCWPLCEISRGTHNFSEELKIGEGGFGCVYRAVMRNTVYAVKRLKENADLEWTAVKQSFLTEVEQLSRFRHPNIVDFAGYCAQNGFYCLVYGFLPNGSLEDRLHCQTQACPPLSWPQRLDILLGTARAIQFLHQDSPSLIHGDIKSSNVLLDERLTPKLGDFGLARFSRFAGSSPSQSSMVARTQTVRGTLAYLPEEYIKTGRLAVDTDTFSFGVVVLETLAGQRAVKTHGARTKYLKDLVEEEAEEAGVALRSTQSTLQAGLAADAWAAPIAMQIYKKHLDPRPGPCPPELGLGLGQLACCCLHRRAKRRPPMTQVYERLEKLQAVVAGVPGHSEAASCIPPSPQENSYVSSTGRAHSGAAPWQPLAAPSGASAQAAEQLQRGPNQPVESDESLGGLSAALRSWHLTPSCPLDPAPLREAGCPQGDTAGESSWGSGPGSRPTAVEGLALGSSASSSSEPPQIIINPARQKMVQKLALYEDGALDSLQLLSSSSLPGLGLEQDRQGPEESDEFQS
Sequence of Mitogen-activated protein kinase 9 (Homo sapiens) (P45984 whole entry, looked up): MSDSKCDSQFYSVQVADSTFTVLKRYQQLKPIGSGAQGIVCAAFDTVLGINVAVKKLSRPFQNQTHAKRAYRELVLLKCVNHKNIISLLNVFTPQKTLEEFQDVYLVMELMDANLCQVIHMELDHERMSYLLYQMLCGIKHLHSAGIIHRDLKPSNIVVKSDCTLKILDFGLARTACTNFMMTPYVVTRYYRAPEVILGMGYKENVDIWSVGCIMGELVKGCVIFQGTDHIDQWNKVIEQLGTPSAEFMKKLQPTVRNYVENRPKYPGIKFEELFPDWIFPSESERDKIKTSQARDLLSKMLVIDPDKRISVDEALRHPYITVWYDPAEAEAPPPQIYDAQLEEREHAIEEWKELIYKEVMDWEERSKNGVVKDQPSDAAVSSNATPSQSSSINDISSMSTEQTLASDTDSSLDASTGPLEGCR
Sequence of Insulin receptor-related protein (Homo sapiens) (P14616 27-742 limits assumed): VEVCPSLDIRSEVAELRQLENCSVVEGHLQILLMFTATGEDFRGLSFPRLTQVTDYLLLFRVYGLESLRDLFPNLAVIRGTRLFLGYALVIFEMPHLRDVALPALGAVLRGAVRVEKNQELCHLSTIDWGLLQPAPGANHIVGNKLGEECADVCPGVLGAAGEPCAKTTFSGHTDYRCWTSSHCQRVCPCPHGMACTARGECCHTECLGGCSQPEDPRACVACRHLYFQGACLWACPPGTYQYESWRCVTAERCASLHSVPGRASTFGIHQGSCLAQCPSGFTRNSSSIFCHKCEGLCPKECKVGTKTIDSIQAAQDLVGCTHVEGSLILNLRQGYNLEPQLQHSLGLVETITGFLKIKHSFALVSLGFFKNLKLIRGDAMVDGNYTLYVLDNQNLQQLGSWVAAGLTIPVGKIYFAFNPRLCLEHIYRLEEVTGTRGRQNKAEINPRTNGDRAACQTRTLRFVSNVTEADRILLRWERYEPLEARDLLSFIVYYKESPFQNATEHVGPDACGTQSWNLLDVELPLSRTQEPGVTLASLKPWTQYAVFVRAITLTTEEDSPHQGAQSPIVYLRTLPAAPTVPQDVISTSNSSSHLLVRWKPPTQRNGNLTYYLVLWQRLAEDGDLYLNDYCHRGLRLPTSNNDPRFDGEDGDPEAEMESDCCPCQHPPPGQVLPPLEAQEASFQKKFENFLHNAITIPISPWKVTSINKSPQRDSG
Sequence of Insulin receptor-related protein (Homo sapiens) (P14616 747-1297 limits assumed): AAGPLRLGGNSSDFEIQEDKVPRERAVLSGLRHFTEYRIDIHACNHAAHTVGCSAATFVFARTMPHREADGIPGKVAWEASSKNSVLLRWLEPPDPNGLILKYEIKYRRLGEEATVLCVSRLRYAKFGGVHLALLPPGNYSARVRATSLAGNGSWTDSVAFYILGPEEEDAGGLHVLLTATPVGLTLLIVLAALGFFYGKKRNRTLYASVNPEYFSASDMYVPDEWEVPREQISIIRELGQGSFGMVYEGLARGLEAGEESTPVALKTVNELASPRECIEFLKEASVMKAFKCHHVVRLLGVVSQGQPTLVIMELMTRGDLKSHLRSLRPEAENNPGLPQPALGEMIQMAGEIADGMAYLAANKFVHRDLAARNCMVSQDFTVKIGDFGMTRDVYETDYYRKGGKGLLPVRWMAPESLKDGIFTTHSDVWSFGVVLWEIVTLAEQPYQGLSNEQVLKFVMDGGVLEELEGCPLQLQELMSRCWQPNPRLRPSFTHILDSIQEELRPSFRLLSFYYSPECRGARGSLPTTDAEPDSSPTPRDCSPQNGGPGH
Sequence of Mitogen-activated protein kinase 10 (Homo sapiens) (P53779 whole entry): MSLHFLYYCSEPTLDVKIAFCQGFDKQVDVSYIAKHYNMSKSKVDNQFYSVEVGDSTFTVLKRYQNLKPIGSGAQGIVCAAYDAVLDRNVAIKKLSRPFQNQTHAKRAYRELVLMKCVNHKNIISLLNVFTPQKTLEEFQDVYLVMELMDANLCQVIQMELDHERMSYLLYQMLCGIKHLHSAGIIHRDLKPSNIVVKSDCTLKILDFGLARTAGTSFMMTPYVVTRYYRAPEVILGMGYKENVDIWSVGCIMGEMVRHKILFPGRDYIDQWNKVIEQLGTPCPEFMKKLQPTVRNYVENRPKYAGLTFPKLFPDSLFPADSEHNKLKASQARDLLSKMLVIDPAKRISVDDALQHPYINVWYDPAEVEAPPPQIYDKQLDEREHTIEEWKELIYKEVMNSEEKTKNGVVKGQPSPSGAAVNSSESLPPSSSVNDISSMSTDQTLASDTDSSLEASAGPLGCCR

As for `COc1cc2ncnc(N3CCN(C(=O)Nc4ccc(Oc5ccccc5)cc4)CC3)c2cc1OC`, the residual activity in [1] stood at 113%; in [2], 98%; in experiment [3] it was 97%; in [4] it was 76%; in experiment [5] it was 57%; in experiment [6], 87%. Moreover, the residual activity in [7] is 98%; in experiment [8] it was 117%; in [9], 80%; in [10], 88%; in [11] it was 73%; in [12], 101%. In addition, the residual activity came out at 118% in [13]; 97% in [14]; 124% in experiment [15]; 93% in [16]; 75% in experiment [17]; 108% in experiment [18]. Besides, the residual activity amounted to 97% in experiment [19] and 85% in experiment [20].
As for `O=C(Nc1cccc(Nc2nccc(Nc3cccc(C(F)(F)F)c3)n2)c1)C1CC1`, the residual activity is 12% in [1]; 86% in experiment [2]; 97% in [3]; 81% in experiment [4]; 82% in [5]; 50% in experiment [6]. The residual activity in [7] came out at 44%; in experiment [8], 13%; in [9], 1%; in experiment [10], 96%; in experiment [11], 56%; in experiment [12] it was 19%. The residual activity is 29% in [13]; 76% in experiment [14]; 23% in [15]; 109% in experiment [16]; 61% in experiment [17]; 102% in [18]. Further, the results for the residual activity in experiment [19] and in experiment [20] were 93% and 51%, respectively.
Take `COc1ccc(S(=O)(=O)N(CCO)c2ccccc2CN(C)C/C=C/c2ccc(Cl)cc2)cc1`: the residual activity in experiment [1] came to 114%; in experiment [2], 100%; in experiment [3], 90%; in [4], 99%; in experiment [5] it was 106%; in [6] it was 81%. Besides, the residual activity worked out at 75% in experiment [7]; 117% in experiment [8]; 90% in experiment [9]; 99% in experiment [10]; 94% in [11]; 102% in [12]. Moreover, the residual activity turned out to be 131% in experiment [13]; 116% in [14]; 104% in experiment [15]; 95% in experiment [16]; 85% in [17]; 92% in experiment [18]. Further, the residual activity in experiment [19] was determined as 97%; in experiment [20], 82%.
Turning to `O=C(Nc1cccc(Nc2cc(Nc3cccc(C(F)(F)F)c3)ncn2)c1)C1CC1`, the residual activity came out at 94% in experiment [1]; 97% in [2]; 106% in experiment [3]; 95% in experiment [4]; 96% in [5]; 97% in experiment [6]. Besides, the residual activity in experiment [7] stood at 80%; in experiment [8], 117%; in experiment [9] it was 63%; in experiment [10], 105%; in [11] it was 95%; in [12], 116%. Also, the residual activity in [13] came to 138%; in experiment [14], 106%; in [15], 115%; in experiment [16], 107%; in [17], 83%; in [18] it was 104%. The residual activity amounted to 103% in [19] and 82% in [20].
Turning to `O=Nc1c(-c2c(O)[nH]c3ccccc23)[nH]c2ccccc12`, the residual activity amounted to 10% in experiment [1]; 35% in experiment [2]; 19% in experiment [3]; 60% in experiment [4]; 11% in [5]; 41% in [6]. Also, the residual activity in experiment [7] is 6%; in experiment [8], 2%; in [9], 1%; in experiment [10] it was 19%; in [11] it was 1%; in experiment [12], 92%. In addition, the residual activity is 11% in [13]; 21% in experiment [14]; 2% in experiment [15]; 63% in [16]; 70% in experiment [17]; 55% in experiment [18]. Further, the figures for the residual activity in experiment [19] and in [20] were 17% and 7%, respectively.
For `O=C1NC(=O)c2c1c1c3ccccc3[nH]c1c1[nH]c3cc(Br)ccc3c21`, the residual activity in experiment [1] is 88%; in experiment [2] it was 103%; in [3], 95%; in experiment [4] it was 106%; in experiment [5], 107%; in experiment [6], 92%. Also, the residual activity was 76% in experiment [7]; 97% in experiment [8]; 84% in experiment [9]; 102% in experiment [10]; 97% in experiment [11]; 97% in [12]. Besides, the residual activity in experiment [13] was 106%; in [14], 94%; in experiment [15], 96%; in experiment [16], 110%; in experiment [17] it was 98%; in experiment [18] it was 110%. In addition, the results for the residual activity in experiment [19] and in experiment [20] were 121% and 77%, respectively.
For `CNc1cc2c(Nc3cccc(Br)c3)ncnc2cn1`, the residual activity in [1] worked out at 48%; in experiment [2], 96%; in experiment [3], 103%; in experiment [4] it was 95%; in [5] it was 75%; in [6] it was 96%. Further, the residual activity stood at 61% in experiment [7]; 135% in [8]; 71% in experiment [9]; 104% in [10]; 87% in experiment [11]; 70% in [12]. In addition, the residual activity is 56% in experiment [13]; 96% in experiment [14]; 78% in experiment [15]; 100% in experiment [16]; 97% in [17]; 98% in [18]. The figures for the residual activity in experiment [19] and in experiment [20] were 92% and 97%, respectively.
